Inhibition data for 97 compounds are collected here from PubChem BioAssay AID1274 (Emory University Molecular Libraries Screening Center, 2008).

In all, about 220,000 compounds went through this assay and about 1,100 (0.5%) were called active. This excerpt belongs to a sample that is enriched for actives. A number with no mark means an inactive call.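 The calls were made as follows: active = inhibition above about 30% (limit read from the data); inactive = the rest.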

The target in this assay is Neutrophil cytosol factor 1 (Homo sapiens) (UniProt P14598). Briefly: p47phox/p22phox peptide binding inhibitors, primary screen, biochemical, uHTS, NADPH oxidase regulatory subunit (AID 1274).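 Also: 0% = p47phox with labelled peptide and 100% = labelled peptide alone.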 To be noted: fluorescence polarization, 2 h, at 24.7 µM, stronger effect = higher value. (Fluorescence polarisation rises when a labelled molecule tumbles more slowly, as on binding a larger partner.)
Neutrophil cytosol factor 1 (Homo sapiens), sequence (P14598 whole entry, looked up): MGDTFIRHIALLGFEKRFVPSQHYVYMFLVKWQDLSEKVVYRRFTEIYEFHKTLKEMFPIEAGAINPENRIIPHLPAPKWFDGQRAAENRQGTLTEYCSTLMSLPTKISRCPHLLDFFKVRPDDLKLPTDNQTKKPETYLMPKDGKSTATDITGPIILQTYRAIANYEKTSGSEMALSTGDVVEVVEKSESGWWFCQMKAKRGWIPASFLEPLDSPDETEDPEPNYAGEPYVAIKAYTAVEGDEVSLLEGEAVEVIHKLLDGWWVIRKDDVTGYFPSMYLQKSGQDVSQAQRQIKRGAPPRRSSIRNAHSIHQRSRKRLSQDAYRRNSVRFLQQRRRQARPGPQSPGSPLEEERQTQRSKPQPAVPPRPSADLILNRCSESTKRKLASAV
For orientation: inhibition means the drop in the measured response relative to a control, in per cent. For the compound `Cc1ccc2c(CC(=O)NCc3cccs3)coc2c1`, the inhibition is -14.7%. Under `O=[N+]([O-])c1ccc(N=Cc2c(O)ccc3ccccc23)cc1` stands 64.5% (active). With `COc1cc(C(F)(F)F)nc2c(Br)c(C(C)(C)C)nn12`, the inhibition was 7.7%.

In the case of `Cc1ccc(Nc2nc(Cl)c(C=O)s2)cc1`, the inhibition was -45%. The value for `O=C(O)CCC(=O)Nc1ccc(N2CCOCC2)cc1` was -1.84%; that for `Cc1cc(C)n2nc(SCC(N)=O)nc2n1` was -2.75%. The value for `CSCCNCc1cn(-c2ccc(F)cc2F)nc1-c1ccccc1C` was 30.6% (active); that for `COc1cccc(C(=O)Nc2ccc(N3CCCC3)cc2)c1` was -24.3%. As for `CCC1(C)Cc2c(sc3nc(SC)[nH]c(=O)c23)CO1` (configuration not stated), the inhibition is -0.95%. Under `Cc1cc(C)c2nc3nc(C)cc(C)c3c(N)c2c1` stands 35.3% (active). Under `O=S1(=O)CC/C(=N\Nc2ccc(F)cc2)c2ccsc21` stands -3.38%; under `O=S(=O)(NN=C1CCCCCCC1)c1ccc(Br)cc1`, -8.52%. The value for `COc1ccccc1P(=O)(c1ccccc1)c1ccccc1NC(C)=O` (configuration not stated) was 7.25%; that for `CCC(=O)Nc1cccc(NC(=O)CSc2nnc(-c3ccc(NS(C)(=O)=O)cc3)n2C)c1` was -16.1%; that for `COc1cc(OC)c(OC)cc1/C=N/Nc1ncnc2c1[nH]c1ccc(C)cc12` was 34.2% (active).

Take `Oc1ccc2ccccc2c1C=Nc1ccccc1`: the inhibition was -17.1%. On to `CC1(C)CC(=O)C=C(N2CCCC2)C1`, for which the inhibition is -17.5%. Under `CC(=O)NC(CC(=O)Nc1nccs1)c1ccccc1` (configuration not stated) stands 1.69%; under `N=C(N)SCc1cccc2ccccc12`, -8.51%; under `CCOC(=O)C1(S(=O)(=O)c2ccccc2)CCN(Cc2ccccc2)CC1`, -0.94%.

With `O=[N+]([O-])c1ccccc1NCc1ccc(Cl)cc1`, the inhibition was 10.1%. Under `CCNC(=O)COC(=O)CCNC(=O)c1cccc(C)c1` stands -7.35%; under `NNc1nc2c(Cl)cccc2s1`, -5.57%. `Cc1cc(N2C(=O)C(=O)/C(=C(/O)c3ccc(Cl)cc3)C2c2cccc(Br)c2)no1` (configuration not stated): the inhibition was -12.5%. With `CCn1c(SCc2ccc(C)cc2)nnc1-c1nn(-c2ccccc2)ccc1=O`, the inhibition was -13%. The value for `Cn1c(=O)c([N+](=O)[O-])c(Oc2ccccc2)c2ccccc21` was 0.11%; that for `O=c1[nH]c2ccccc2n2c(-c3ccccc3)nnc12` was 69.6% (active). `CCOC(=O)N1CCN(CCC(=O)Nc2cc(OC)ccc2OC)CC1`: the inhibition was 3.79%. Under `O=C(O)CCc1nc2cc(Cl)ccc2n(Cc2ccccc2)c1=O` stands -13.1%. In the case of `COc1ccccc1C1/C(=C(/O)c2ccc(C)cc2)C(=O)C(=O)N1Cc1ccco1` (configuration not stated), the inhibition is -0.55%. The value for `Cc1cc(C)n2nc(SCC(=O)NC(=O)NCc3ccco3)nc2n1` was 65.5% (active). As for `O=C(CSc1ccc2nnc(-c3ccccc3)n2n1)N1CCCc2ccccc21`, the inhibition was 9.14%. On to `CCCNC(=S)N1CCCC(c2nc3ccccc3[nH]2)C1` (configuration not stated), for which the inhibition was -3.87%. Under `Cc1cccc(C)c1NC(=O)C1(N(C(=O)c2ccccn2)c2ccc(O)cc2)CCCCC1` stands -4.76%; under `Cc1ccc(S(=O)(=O)N(CC(=O)NN=C2CCN(C)CC2)c2ccc(F)cc2)cc1`, 37.2% (active); under `COc1cc(OC)cc(C(=O)OCC(=O)Nc2sccc2C(N)=O)c1`, -13.4%. The value for `O=[N+]([O-])c1cccc(-c2nnc3c4ccccc4c4ccccc4n23)c1` was -1.55%; that for `c1csc(-c2nnc(COc3ncnc4sccc34)o2)c1` was -9.61%.

Take `O=C(O)C1=C[C@H](c2cccs2)C[C@H](OCCCCO)O1`: the inhibition was -14.3%.

Turning to `COC(C[C@@H](O)[C@H](C)[C@H](O)COCc1ccccc1)OC`, the inhibition is -7.85%. With `CC(C)CCN1NC2(CCC(C)CC2)NC1=S` (configuration not stated), the inhibition is -4.38%. Under `COc1cc(OC)cc(-c2nc3nc(C)c(CCC(=O)NCc4ccco4)c(C)n3n2)c1` stands -14.7%; under `CN(C)C(=O)CSc1n[nH]c(-c2ccco2)n1`, -9.79%; under `COc1ccc2oc(-c3cccc(NC(=O)CSc4ccc(Cl)cc4)c3)nc2c1`, 152% (active). The value for `CCc1ccc(C2C(C#N)=C(N)N(N(C)C)C3=C2C(=O)CCC3)s1` (configuration not stated) was -16.9%; that for `Cc1nc(C)c(-c2csc(NCCc3ccccc3)n2)s1` was -1.49%. Under `CCOC(=O)N1CCN(C(c2cccnc2)c2ccc3cccnc3c2O)CC1` (configuration not stated) stands 6.02%; under `O=C(CSc1ccc([N+](=O)[O-])cn1)Nc1ccc(N2CCOCC2)cc1`, 2.81%.

Take `COc1cccc2c1OCC(CN1CCN(C3CCCCC3)C(CCO)C1)=C2` (configuration not stated): the inhibition is -0.19%. The value for `CC(=O)OCc1cc(=O)n(C)c(=O)n1C` was 38.7% (active); that for `CC(=O)Nc1nc(C)c(-c2csc(Nc3ccc(S(N)(=O)=O)cc3)n2)s1` was -21.6%; that for `Oc1c(CN2CCN(c3ccc(F)cc3)CC2)cc(Cl)c2cccnc12` was 11.9%.

As to `C/C=C(\C)C(=O)N1CC2(CC(c3cccc(NC(=O)CCCCC)c3)=NO2)C[C@@H]1C(N)=O` (some centres not stated), the inhibition was -4.05%. The value for `COc1cccc(OCC(=O)NNC(=O)c2cnccn2)c1` was -5.83%; that for `COc1ccc(N2CC(C)Cn3c2nc2c3c(=O)n(Cc3ccccc3F)c(=O)n2C)c(OC)c1` (configuration not stated) was 58.5% (active). Under `Nc1c(NCCc2ccccc2)c2ccccc2oc1=O` stands -7.7%. Under `CSC1=NC2(C)CCCCC2C12C=CC(=O)C=C2` (configuration not stated) stands 12.3%; under `COc1ccc(SCCN2CCN(CC(C)C)CCC2=O)cc1`, -5.09%. `CSc1sc(C)cc1C1C(C#N)=C(N)N(c2cccnc2)C2=C1C(=O)CCC2` (configuration not stated): the inhibition is 40.6% (active). Under `Cc1ccnc(NS(=O)(=O)c2ccc(NC(=O)c3ccc(S(=O)(=O)N4CCOCC4)cc3)cc2)n1` stands -8.81%.

`O=C(/C=C/c1ccccc1)Nc1nnc(SCC(=O)c2ccc3ccccc3c2)s1`: the inhibition was -19.6%. Consider `CCc1ccc[n+](-c2nc([O-])sc2C=O)c1`, for which the inhibition is -6.22%.

As to `CCOC(=O)C1(O)CC(C)=NN1C(=O)c1cccc(Br)c1` (configuration not stated), the inhibition is -4.11%. Under `O=c1[nH]c(=S)[nH]c2[nH]c(=S)[nH]c12` stands 32.1% (active); under `COCCN(C(=O)C(C)C)c1nnc(-c2ccc(C(C)(C)C)cc2)s1`, -3.33%; under `CC(C)Oc1ccc(C(=O)Nc2cc(=O)n(C)c(=O)n2C)cc1`, -14%. Under `CCCN(c1ccc(C)cc1)c1nc(=O)c2cccnc2s1` stands 3.57%; under `CCc1ccccc1NC(=O)CSc1nnc(CCNC(=O)OC(C)(C)C)o1`, -6.69%. Under `CN1CCN(CCCCOc2ccccc2-c2ccccc2)CC1` stands -0.29%; under `O=C(COc1ccc2oc3c(c2c1)CCCC3)Nc1ccccn1`, 178% (active). As to `COc1ccc(N2C(=O)C(Cc3ccccc3)NC2=S)cc1` (configuration not stated), the inhibition is -10.2%. With `O=C(NN1C(=O)C2CCCCC2C1=O)c1ccco1` (configuration not stated), the inhibition is 8.97%.

For `O=c1[nH]n(-c2ccc([N+](=O)[O-])cc2)c(=O)c2ccccc12`, the inhibition was 43.7% (active). Under `O=C(Nc1ccccc1)O/N=C1/CCCc2occc21` stands -10.7%; under `Cc1cc(C)c2nc(SCCC#N)nc(C)c2c1`, 1.52%; under `Cc1ccnc(Nc2nc3ccccc3s2)n1`, -4.23%. Turning to `OC(CN1C2=NCCCN2c2ccccc21)c1ccc(Br)cc1` (configuration not stated), the inhibition is -5.7%.

Turning to `C[N+](C)(C)CCNC(=O)c1c(O)c2c([nH]c1=O)CCCC2`, the inhibition is 31.8% (active). Under `CCN(CC)N=Nc1cccc(NC(C)=O)c1` stands 2.47%. The value for `O=C(Cc1cccs1)Nc1nnc(SCc2ccc(F)cc2)s1` was -11.1%. Under `Oc1ccc(CNc2ccccc2O)cc1` stands 72.8% (active); under `Cc1c(C)c(C)c2[nH]c(=S)[nH]c2c1C`, -7.18%; under `COc1ccc(/C=C/C(=O)OCC(=O)NCc2cccs2)cc1OC`, -9.49%. In the case of `CN1/C(=C\C=C2\N=C(c3ccc(F)cc3)OC2=O)C(C)(C)c2ccccc21`, the inhibition is 149% (active). The value for `CN1/C(=C\C(=O)c2oc3ccccc3c2N)C(C)(C)c2ccccc21` was -9.12%; that for `CCn1c(CNS(=O)(=O)c2ccc(Cl)cc2)n[nH]c1=S` was -6.22%. `CCOc1cc(NC(=S)NCCCOC)c(OCC)cc1NC(=O)c1ccco1`: the inhibition is -10.9%. Under `O=C(Cc1c(F)cccc1Cl)Nc1ncc([N+](=O)[O-])s1` stands -2.51%; under `CCCc1c(C(=O)O)cnn1-c1ccc(Cl)cc1`, -1.8%.

Take `Cc1ccc2cc(CN(c3ccc(C)c(C)c3)S(C)(=O)=O)c(=O)[nH]c2c1`: the inhibition is -7.6%. The value for `C=CCN1C=C2C(=O)C(C)(OC(=O)CCc3ccccc3)C(=O)C=C2C=C1c1ccc(C#N)cc1` (configuration not stated) was -11.9%. With `CCc1ccc(NC(=O)CN2C(=O)CSC2=O)cc1`, the inhibition is 1.09%. Take `COc1ccc(OC)c(NC(=O)CCN2CCC(C)CC2)c1`: the inhibition was 43.5% (active). Consider `N#CC1=C(N)N(c2ccccc2)C2=C(C(=O)CCC2)C1c1ccccc1` (configuration not stated), for which the inhibition is -23.4%. For the compound `COC(=O)c1nc2n(n1)C(c1ccc([N+](=O)[O-])cc1)C(C(=O)Nc1ccc(Cl)cc1)=C(C)N2` (configuration not stated), the inhibition is 35.3% (active). The value for `Oc1ccc(N=Cc2c(O)ccc3ccccc23)cc1` was -7.4%. The value for `CCNC(=O)CN(c1ccc(C)cc1)S(=O)(=O)c1ccc(SC)cc1` was -7.61%.
